From PubChem BioAssay AID1159580 (chemical genetic matrix, 2015)
“And” between values parts separate entries of the source, which are not always exact repeats. Identical values can stand only once. Screen size: about 5,500 compounds; about 2,000 (36%) were called active. Inconclusive results (about 18%) are left out. Cut-off read from the data, not from the text of the source: active = normalized growth mostly below about 0.91 (no sharp cut-off); inconclusive = no clear call, values can overlap the other calls; inactive = mostly above about 0.92. The list shows a part of the results.

Test: chemical genetic growth profiling, strain panel (AID 1159580);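 note: tested at 20 µM; growth read once vehicle control cultures reached saturation at 30 °C; 1 = growth at the plate median or of vehicle wells; lower values mean less growth of the strain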
Conditions: S. cerevisiae deletion strains, growth OD
[1] = locus YBR229C, strain ROT2, stronger effect = lower value
[2] = locus YDL101C, strain DUN1, stronger effect = lower value
[3] = locus YDR150W, strain NUM1, stronger effect = lower value
[4] = locus YEL061C, strain CIN8, stronger effect = lower value
[5] = locus YGR078C, strain PAC10, stronger effect = lower value
[6] = locus YHR030C, strain SLT2, stronger effect = lower value
[7] = locus YJR043C, strain POL32, stronger effect = lower value
[8] = locus YKL190W, strain CNB1, stronger effect = lower value
[9] = locus YLR039C, strain RIC1, stronger effect = lower value
[10] = locus YLR262C, strain YPT6, stronger effect = lower value
[11] = locus YMR263W, strain SAP30, stronger effect = lower value
[12] = locus YNL153C, strain GIM3, stronger effect = lower value
[13] = locus YPL055C, strain LGE1, stronger effect = lower value

Measured: normalized growth

CC(C)N(Cc1ccc(N(C)C)cc1)S(=O)(=O)c1cc(Cl)c(Cl)cc1Cl
inactive: locus YAL013W, strain DEP1, stronger effect = lower value 1 | [1] 1.01 | [2] 1.03 | locus YDL134C, strain PPH21, stronger effect = lower value 1.01 | [3] 1.01 | [4] 0.986 | [5] 1.02 | [6] 1.07 | locus YHR087W, strain rtc3, stronger effect = lower value 1 | [7] 1.01 | locus YJR075W, strain HOC1, stronger effect = lower value 1.02 | [8] 1.01 | [9] 1.01 | locus YLR058C, strain SHM2 (second series), stronger effect = lower value 1 | locus YLR085C, strain ARP6, stronger effect = lower value 1.06 | [10] 0.999 | locus YML094W, strain GIM5, stronger effect = lower value 1.02 | locus YMR219W, strain ESC1, stronger effect = lower value 1 | [11] 1.02 | locus YNL128W, strain TEP1, stronger effect = lower value 1.02 | [12] 1.03 | locus YNL298W, strain CLA4 (second series), stronger effect = lower value 1.03 | locus YNL322C, strain KRE1, stronger effect = lower value 1.01 | locus YNR030W, strain Alg12, stronger effect = lower value 1.04 | locus YOL006C, strain TOP1, stronger effect = lower value 1.08 | [13] 1 | locus YPL241C, strain CIN2, stronger effect = lower value 1.04 | locus YPR135W, strain CTF4, stronger effect = lower value 1.1

CC(=O)c1c(O)c(C)c(O)c2c1OC1=CC(=O)C(C(C)=O)C(=O)C12C (stereo not drawn)
1.01 (inactive) and 0.142 (active): [6]
active: locus YAL021C, strain ccr4, stronger effect = lower value 0.816 | locus YAL026C, strain drs2, stronger effect = lower value 0.812 | locus YBR009C, strain hhf1, stronger effect = lower value 0.739 | locus YCL011C, strain gbp2, stronger effect = lower value 0.672 | locus YCL061C, strain MRC1, stronger effect = lower value 0.858 | locus YCR088W, strain abp1, stronger effect = lower value 0.872 | locus YDL185W, strain tfp1, stronger effect = lower value 0.506 | locus YDL192W, strain arf1, stronger effect = lower value 0.852 | locus YDR101C, strain arx1, stronger effect = lower value 0.89 | locus YDR159W, strain sac3, stronger effect = lower value 0.762 | locus YDR195W, strain ref2 0.799 | locus YDR335W, strain msn5, stronger effect = lower value 0.752 | locus YDR392W, strain spt3, stronger effect = lower value 0.526 | locus YDR502C, strain sam2, stronger effect = lower value 0.853 | locus YEL003W, strain gim4, stronger effect = lower value 0.787 | locus YEL061C, strain CIN8 (second series), stronger effect = lower value 0.895 | locus YER015W, strain faa2, stronger effect = lower value 0.912 | locus YGL078C, strain dbp3, stronger effect = lower value 0.567 | locus YGL086W, strain mad1, stronger effect = lower value 0.909 | locus YGL253W, strain hxk2, stronger effect = lower value 0.892 | locus YHR079C, strain IRE1, stronger effect = lower value 0.133 | locus YHR142W, strain chs7, stronger effect = lower value 0.82 | locus YIL125W, strain kgd1, stronger effect = lower value 0.365 | locus YJL092W, strain hpr5, stronger effect = lower value 0.908 | locus YJL129C, strain trk1, stronger effect = lower value 0.684 | locus YJL164C, strain tpk1, stronger effect = lower value 0.84 | locus YJR066W, strain TOR1, stronger effect = lower value 0.465 | locus YKL009W, strain mrt4, stronger effect = lower value 0.387 | locus YKL085W, strain MDH1 (second series), stronger effect = lower value 0.275 | locus YKL085W, strain MDH1, stronger effect = lower value 0.275 | locus YKR001C, strain vps1, stronger effect = lower value 0.813 | locus YLL026W, stronger effect = lower value 0.925 | locus YLR027C, strain aat2, stronger effect = lower value 0.796 | locus YLR113W, strain HOG1, stronger effect = lower value 0.186 | locus YLR221C, strain rsa3, stronger effect = lower value 0.781 | locus YLR258W, strain gsy2, stronger effect = lower value 0.889 | locus YLR262C, strain YPT6 (second series), stronger effect = lower value 0.723 | locus YLR370C, strain arc18, stronger effect = lower value 0.9 | locus YLR418C, strain cdc73, stronger effect = lower value 0.694 | locus YML120C, strain ndi1, stronger effect = lower value 0.439 | locus YMR058W, strain fet3, stronger effect = lower value 0.834 | locus YMR125W, strain sto1, stronger effect = lower value 0.875 | locus YMR129W, stronger effect = lower value 0.911 | locus YMR205C, strain PFK2, stronger effect = lower value 0.759 | locus YMR231W, strain pep5, stronger effect = lower value 0.169 | locus YNL071W, strain lat1, stronger effect = lower value 0.907 | locus YNL183C, strain NPR1, stronger effect = lower value 0.693 | locus YNL209W, strain ssb2, stronger effect = lower value 0.924 | locus YNL250W, strain rad50, stronger effect = lower value 0.328 | locus YNL271C, strain bni1, stronger effect = lower value 0.773 | locus YNL298W, strain CLA4, stronger effect = lower value 0.332 | locus YNL322C, strain KRE1 (second series), stronger effect = lower value 0.83 | locus YNR052C, strain pop2, stronger effect = lower value 0.876 | locus YOR001W, strain rrp6, stronger effect = lower value 0.672 | locus YOR083W, strain WHI5, stronger effect = lower value 0.859 | locus YOR106W, strain vam3, stronger effect = lower value 0.254 | locus YOR144C, strain elg1, stronger effect = lower value 0.898 | locus YOR184W, strain ser1, stronger effect = lower value 0.723 | locus YOR231W, strain MKK1, stronger effect = lower value 0.127 | locus YOR265W, strain rbl2, stronger effect = lower value 0.928 | locus YOR290C, strain snf2, stronger effect = lower value 0.644 | locus YPL078C, strain atp4, stronger effect = lower value 0.873 | locus YPL240C, strain hsp82, stronger effect = lower value 0.894 | locus YPL256C, strain CLN2, stronger effect = lower value 0.189 | locus YPR141C, strain kar3, stronger effect = lower value 0.888 | strain wtn01, stronger effect = lower value 0.841
1.03 (inactive) and 0.13 (active): locus YJL095W, strain BCK1, stronger effect = lower value
inactive: locus YAL030W, strain snc1, stronger effect = lower value 0.938 | locus YBL061C, strain skt5, stronger effect = lower value 0.966 | locus YBR021W, strain FUR4, stronger effect = lower value 1.01 | locus YBR023C, strain chs3, stronger effect = lower value 0.978 | locus YBR171W, strain sec66, stronger effect = lower value 0.933 | [1] 1.01 | locus YBR231C, strain swc5, stronger effect = lower value 0.963 | locus YBR279W, strain paf1, stronger effect = lower value 1.01 | locus YCL016C, strain dcc1, stronger effect = lower value 0.987 | locus YCL029C, strain bik1, stronger effect = lower value 0.976 | locus YCL069W, strain vba3, stronger effect = lower value 0.957 | locus YDL005C, strain med2, stronger effect = lower value 0.985 | locus YDL035C, strain GPR1, stronger effect = lower value 1.01 | locus YDL040C, strain nat1, stronger effect = lower value 0.991 | locus YDL074C, strain BRE1, stronger effect = lower value 0.987 | [2] 1.01 | locus YDR001C, strain nth1, stronger effect = lower value 0.96 | locus YDR069C, strain doa4, stronger effect = lower value 0.98 | locus YDR137W, strain rgp1, stronger effect = lower value 0.972 | [3] 1.01 | locus YDR162C, strain NBP2, stronger effect = lower value 1.03 | locus YDR297W, strain sur2, stronger effect = lower value 0.962 | locus YDR318W, strain mcm21, stronger effect = lower value 0.981 | locus YDR334W, strain swr1, stronger effect = lower value 0.953 | locus YDR388W, stronger effect = lower value 0.976 | locus YEL037C, strain rad23, stronger effect = lower value 0.948 | [4] 1.01 | locus YER016W, strain bim1, stronger effect = lower value 1 | locus YER110C, stronger effect = lower value 0.988 | locus YER111C, strain swi4, stronger effect = lower value 0.919 | locus YER155C, strain BEM2 (second series), stronger effect = lower value 0.868 | locus YER155C, strain BEM2, stronger effect = lower value 1.01 | locus YER167W, strain BCK2, stronger effect = lower value 1.01 | locus YFR010W, strain ubp6, stronger effect = lower value 0.901 | locus YGL167C, strain pmr1, stronger effect = lower value 1.01 | locus YGL173C, strain kem1, stronger effect = lower value 0.992 | locus YGL227W, strain vid30, stronger effect = lower value 0.946 | locus YGL240W, strain doc1, stronger effect = lower value 0.894 | locus YGL248W, strain PDE1, stronger effect = lower value 1.02 | [5] 1.02 | locus YGR135W, strain pre9, stronger effect = lower value 0.946 | locus YGR252W, strain gcn5, stronger effect = lower value 0.945 | locus YHR013C, strain ard1, stronger effect = lower value 1 | locus YHR027C, strain rpn1, stronger effect = lower value 0.983 | locus YHR079C, strain IRE1 (second series), stronger effect = lower value 0.986 | locus YHR094C, strain hxt1, stronger effect = lower value 0.984 | locus YHR129C, strain ARP1, stronger effect = lower value 1.02 | locus YHR200W, strain rpn10, stronger effect = lower value 0.932 | locus YIL066C, strain RNR3, stronger effect = lower value 1.02 | locus YIL073C, strain SPO22, stronger effect = lower value 1.03 | locus YIR030C, strain dcg1, stronger effect = lower value 0.975 | locus YJL095W, strain BCK1 (second series), stronger effect = lower value 0.964 | locus YJL115W, strain asf1, stronger effect = lower value 0.947 | locus YJL134W, strain LCB3, stronger effect = lower value 1.01 | locus YJL154C, strain vps35, stronger effect = lower value 0.979 | locus YJL166W, strain qcr8, stronger effect = lower value 0.913 | locus YJL168C, strain set2, stronger effect = lower value 0.972 | locus YJL187C, strain SWE1 (second series), stronger effect = lower value 1.01 | locus YJL187C, strain SWE1, stronger effect = lower value 0.972 | [7] 1.01 | locus YKL068W, stronger effect = lower value 1.01 | locus YKL160W, strain elf1, stronger effect = lower value 0.977 | [8] 1.01 | locus YKR026C, strain gcn3, stronger effect = lower value 0.938 | locus YKR091W, strain srl3, stronger effect = lower value 0.942 | locus YLL001W, strain dnm1, stronger effect = lower value 0.933 | locus YLL041C, strain sdh2, stronger effect = lower value 0.936 | [9] 1.01 | locus YLR058C, strain SHM2, stronger effect = lower value 1.01 | locus YLR102C, strain apc9, stronger effect = lower value 0.99 | [10] 1.03 | locus YLR268W, strain sec22, stronger effect = lower value 0.932 | locus YLR320W, strain mms22, stronger effect = lower value 0.907 | locus YLR330W, strain CHS5, stronger effect = lower value 1.01 | locus YLR342W, strain FKS1 (second series), stronger effect = lower value 0.946 | locus YLR342W, strain FKS1, stronger effect = lower value 0.93 | locus YLR357W, strain rsc2, stronger effect = lower value 0.886 | locus YLR371W, strain rom2, stronger effect = lower value 0.998 | locus YLR384C, strain iki3, stronger effect = lower value 0.957 | locus YML016C, strain PPZ1, stronger effect = lower value 1.01 | locus YML032C, strain rad52, stronger effect = lower value 0.953 | locus YML124C, strain tub3, stronger effect = lower value 0.96 | locus YMR078C, strain ctf18, stronger effect = lower value 0.976 | locus YMR223W, strain ubp8, stronger effect = lower value 0.958 | [11] 1.01 | locus YMR307W, strain GAS1, stronger effect = lower value 0.956 | locus YNL067W, strain RPL9B, stronger effect = lower value 1.02 | [12] 1.01 | locus YNL233W, strain BNI4, stronger effect = lower value 1.03 | locus YNL248C, strain rpa49, stronger effect = lower value 0.925 | locus YNL307C, strain MCK1, stronger effect = lower value 0.971 | locus YNR049C, strain mso1, stronger effect = lower value 0.962 | locus YOL012C, strain htz1 1.07 | locus YOL147C, strain pex11, stronger effect = lower value 0.968 | locus YOR061W, strain CKA2, stronger effect = lower value 1.02 | locus YOR069W, strain VPS5, stronger effect = lower value 1.01 | locus YOR070C, strain gyp1, stronger effect = lower value 0.966 | locus YOR080W, strain dia2, stronger effect = lower value 0.975 | locus YOR136W, strain idh2, stronger effect = lower value 0.976 | locus YOR270C, strain vph1, stronger effect = lower value 1.08 | locus YOR316C, strain cot1, stronger effect = lower value 0.989 | locus YPL051W, strain arl3, stronger effect = lower value 0.938 | [13] 0.999 | locus YPL106C, strain sse1, stronger effect = lower value 0.86 | locus YPR119W, strain clb2, stronger effect = lower value 0.964 | locus YPR163C, strain tif3, stronger effect = lower value 0.968 | locus YPR167C, strain met16, stronger effect = lower value 0.944
